Records with an inconclusive call do not appear. Calls of active or inactive are those of the source. How the source made its calls, unless noted: active means hit-call score of the fitted dose curve at least 0.9, where 1 is the maximum; inactive means score below 0.9.
Tests used:
[1] = CCTE_Shafer_MEA_dev_correlation_coefficient_mean: CCTE's Neural Network Formation Assay for Mean Correlation Coefficient, Shafer Lab (AID 2284093)
How it was run: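 Spontaneous activity recorded on days 5, 7, 9 and 12 post-plating; pairwise spike correlations are averaged across active electrodes and collapsed to an area-under-curve. Rat cortical cultures are dosed from plating through 12 days, with compound renewed at media changes.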

[2] = UKN2_HCS_IMR90_neural_migration: University of Konstanz (UKN) Leist Lab Neural Crest Cell Migration Assay in human induced IMR90 Pluripotent Stem Cells (UKN2) (AID 2284204); conditions: actives raise or lower the signal
How it was run: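 iPSC-derived IMR90 neural crest cells seeded around stoppers on PLO/laminin/fibronectin; migration started in N2-S medium with EGF/FGF, compounds added after 24 h for 24 h. Migration into cell-free area imaged after calcein-AM/Hoechst staining; bidirectional fit versus DMSO.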

[3] = UKN4_HCS_LUHMES_neurite_outgrowth: University of Konstanz (UKN) Leist Lab Neurite Outgrowth Assay in human LUHMES cells (UKN4) (AID 2284206); conditions: actives raise or lower the signal
How it was run: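 LUHMES neuronal precursors differentiated 2 days, replated without cAMP/GDNF, then exposed to chemicals for 24 h. Neurite area imaged by high-content microscopy after calcein-AM staining; Hoechst H-33342 marks viability. Bidirectional fit versus DMSO.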

[4] = IUF_NPC1b_proliferation_BrdU_72hr: Leibniz Research Institute for Environmental Medicine (IUF) 72-hour Neural Progenitor Cell Bromodeoxyuridine (BrdU) Proliferation Assay (NPC1b) (AID 2284207)
How it was run: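 BrdU luminescence ELISA quantified DNA synthesis over the last 16 h of a 72 h exposure, fitted against DMSO. Primary hNPC spheres from gestational week 16-19 cortex grown with EGF/FGF at 37C, pH 7.2-7.6.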

[5] = IUF_NPC1a_proliferation_area_72hr: Leibniz Research Institute for Environmental Medicine (IUF) 72-hour Neural Progenitor Cell Proliferation Area Assay (NPC1a) (AID 2284208)
How it was run: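 hNPC spheres (human fetal cortex, GW 16-19), one per poly-Hema U-bottom well; EGF+FGF medium; dosed day 0, no re-dosing; 72 h, 37C, 5% CO2; phase-contrast sphere area; DMSO = baseline; minus-GF = positive ctrl.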

[6] = IUF_NPC1_viability_72hr: Viability Assessment at 72 hours in the Leibniz Research Institute for Environmental Medicine (IUF) Neural Progenitor Cell Proliferation Assay (NPC1) (AID 2284209)
How it was run: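 Human fetal-cortex neural progenitor spheres (0.25–0.35 mm, one per well) grown in EGF/FGF proliferation medium at 37C, pH 7.2-7.6, exposed 72 h without renewal; viability read as alamar blue resazurin-to-resorufin fluorescence relative to DMSO.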

[7] = CCTE_Mundy_HCI_Cortical_Synap_Neur_Matur_NeuriteSpotCountPerNeuriteLength: CCTE's Synaptogenesis and Neurite Maturation Assay in rat cortical cells for Neurite Spot Count per Neurite Length, Mundy Lab (AID 2284210)
How it was run: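 Rat primary cortical cultures, AraC added at DIV 5 to suppress glia; chemical exposure from DIV 7 to DIV 12. Fixed cells stained for MAP2 and synaptophysin plus Hoechst; synaptophysin puncta per neurite length quantified by high-content imaging, relative to DMSO.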

[8] = CCTE_Mundy_HCI_Cortical_NOG_NeuriteLength: CCTE's Neurite Outgrowth Assay in rat cortical cells for Neurite Length, Mundy Lab (AID 2284213);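 further: neurites imaged about 48 to 50 h after chemical exposure began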
How it was run: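 Neurite length was read by high-content imaging of βIII-tubulin-labelled neurites in rat primary cortical cultures. Activity was fitted relative to DMSO.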

[9] = CCTE_Mundy_HCI_Cortical_Synap_Neur_Matur_NeuriteSpotCountPerNeuron: CCTE's Synaptogenesis and Neurite Maturation Assay in rat cortical cells for Neurite Spot Count per Neuron Count, Mundy Lab (AID 2284215)
How it was run: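 Read-out: neurite-associated synaptophysin puncta per neuron, imaged by high-content analysis after MAP2, synaptophysin and Hoechst staining. Rat primary cortical cultures, dosed DIV 7 through DIV 12; DMSO served as baseline.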

[10] = CCTE_Mundy_HCI_Cortical_Synap_Neur_Matur_SynapseCount: CCTE's Synaptogenesis and Neurite Maturation Assay in rat cortical cells for Synapse Count, Mundy Lab (AID 2284218)
How it was run: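 Rat primary cortical cells in 96-well plates received AraC at DIV 5 and were dosed with chemicals at DIV 7 with media change, through DIV 12 (288.33 h). Synapses per neuron counted by high-content imaging of MAP2/synaptophysin/Hoechst staining, versus DMSO baseline.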

[11] = CCTE_Mundy_HCI_hN2_NOG_NeuriteCount: CCTE's Neurite Outgrowth Assay in human hN2 cells for Neurite Count, Mundy Lab (AID 2284219; active means hit-call score of the fitted dose curve at least 0.9, where 1 is the maximum)
How it was run: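 In this morphology assay, hNP1-derived neurons received test chemical 2 h post-plating and were fixed two days later in warm paraformaldehyde/sucrose containing Hoechst 33342. Neurites, labelled by rabbit anti-βIII-tubulin (1:800) and Alexa Fluor-488 (1:500), were counted automatically.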

[12] = CCTE_Mundy_HCI_hN2_NOG_NeuriteLength: CCTE's Neurite Outgrowth Assay in human hN2 cells for Neurite Length, Mundy Lab (AID 2284220; active means hit-call score of the fitted dose curve at least 0.9, where 1 is the maximum)
How it was run: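 Read-out is neurite length from high-content imaging of βIII-tubulin/Alexa Fluor-488-labelled neurons, referenced to DMSO controls.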

[13] = CCTE_Mundy_HCI_hN2_NOG_NeuronCount: CCTE's Neurite Outgrowth Assay in human hN2 cells for Neuron Count, Mundy Lab (AID 2284221; active means hit-call score of the fitted dose curve at least 0.9, where 1 is the maximum)
How it was run: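 Read-out is the number of betaIII-tubulin-positive neurons imaged by automated high-content analysis, with DMSO as negative control.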

[14] = CCTE_Mundy_HCI_Cortical_Synap_Neur_Matur_CellBodySpotCount: CCTE's Synaptogenesis and Neurite Maturation Assay in rat cortical cells for Cell Body Spot Count, Mundy Lab (AID 2284223)
How it was run: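 Read-out: cell body-associated synaptophysin puncta per neuron, imaged after MAP2, synaptophysin and Hoechst staining. Rat cortical cells, AraC DIV 5, chemical dosing DIV 7, fixation DIV 12. Activity fitted in positive direction relative to DMSO baseline.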

[15] = UKN4_HCS_LUHMES_cell_viability: Viability Assessment in the University of Konstanz (UKN) Leist Lab Neurite Outgrowth Assay in human LUHMES cells (UKN4) (AID 2284232)
How it was run: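 LUHMES cells differentiated 2 days, replated without cAMP/GDNF, then exposed to compounds for 24 h from attachment. Viability read by high-content fluorescence imaging after 30 min live-staining with H-33342 and calcein-AM; bidirectional fit relative to DMSO baseline.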

[16] = UKN2_HCS_IMR90_cell_viability: Viability Assessment in the University of Konstanz (UKN) Leist Lab Neural Crest Cell Migration Assay in human induced IMR90 Pluripotent Stem Cells (UKN2) (AID 2284233);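 further: viability of neural crest cells differentiated from IMR90 iPSC measured by calcein-AM fluorescence imaging; cells exposed to compound for 24 h after a 24 h migration phase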
How it was run: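 Neural crest cells derived from IMR90 iPSC migrate into a stopper-free zone for 24 h in EGF/FGF medium, then are exposed to compound for 24 h. Viability assessed by calcein-AM and Hoechst staining with high-content imaging, fitted bidirectionally versus DMSO.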

[17] = CCTE_Mundy_HCI_Cortical_NOG_NeuronCount: CCTE's Neurite Outgrowth Assay in rat cortical cells for Neuron Count, Mundy Lab (AID 2284236; active means hit-call score of the fitted dose curve at least 0.9, where 1 is the maximum;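 further: neurons counted by imaging betaIII-tubulin and Hoechst stained cortical cells; cells exposed to compound for about 48 hours before fixation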)
How it was run: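 Read-out: neuron number by high-content imaging of betaIII-tubulin (Alexa Fluor-488) and Hoechst-labelled rat primary cortical cells.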

[18] = CCTE_Mundy_HCI_hNP1_Casp3_7: CCTE's Caspase-Glo 3/7 Assay in human neuroprogenitor cells for Apoptosis, Mundy Lab (AID 2284240)
How it was run: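 Luminescent caspase-3/7 readout, 26.5 h post-dose, in human neural progenitor cells from WA09 embryonic stem cells. Cells grew 40–44 h at 37 °C, 5% CO2 before chemical addition. Activity analysed as signal increase over DMSO baseline.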

[19] = CCTE_Mundy_HCI_Cortical_Synap_Neur_Matur_NeuronCount: CCTE's Synaptogenesis and Neurite Maturation Assay in rat cortical cells for Neuron Count, Mundy Lab (AID 2284242; active means hit-call score of the fitted dose curve at least 0.9, where 1 is the maximum)
How it was run: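 Rat primary cortical cells received AraC at DIV 5 to arrest glia, then were dosed with chemicals at DIV 7 through DIV 12. Fixed cells were stained for nuclei, MAP2 and synaptophysin, and neurons were counted by high-content imaging relative to DMSO.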

[20] = IUF_NPC2c_oligodendrocyte_migration_120hr: Leibniz Research Institute for Environmental Medicine (IUF) 120-hour Neural Progenitor Cell Migration Assay for Oligodendrocyte Migration (NPC2c) (AID 2284297);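 further: O4-positive oligodendrocyte migration distance divided by radial glia migration distance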
How it was run: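 hNPC spheres (GW 16-19 cortex), PDL/laminin, DMEM/F12 3:1 + 1% N2, 37C. Dosing day 0–5, half feed day 3, DMSO ≤0.1%. Fixed 120 h; O4 ICC + Hoechst, HCI. Readout: mean oligodendrocyte distance from sphere edge / radial glia distance.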

[21] = IUF_NPC2a_radial_glia_migration_120hr: Leibniz Research Institute for Environmental Medicine (IUF) 120-hour Neural Progenitor Cell Migration Assay for Radial Glia Migration (NPC2a) (AID 2284298)
How it was run: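 Hoechst-stained nuclei imaged at 120 h; algorithm maps sphere core by densest nuclei, sets migration edge at density threshold, gives radial glia migration distance (um) per well vs DMSO. hNPC spheres (0.3 mm), PDL/laminin, DMEM/F12 3:1 + 1% N2.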

[22] = IUF_NPC2a_radial_glia_migration_72hr: Leibniz Research Institute for Environmental Medicine (IUF) 72-hour Neural Progenitor Cell Migration Assay for Radial Glia Migration (NPC2a) (AID 2284299)
How it was run: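 Human fetal cortex (GW 16-19) neural progenitor spheres, 0.3 mm, plated on poly-D-lysine/laminin in N2 differentiation medium with compound from day 0. Radial glia migration distance (um, sphere core edge to migration edge) measured manually in four directions on 72 h brightfield images; well mean used.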

[23] = IUF_NPC3_neuronal_differentiation_120hr: Leibniz Research Institute for Environmental Medicine (IUF) 120-hour Neuronal Differentiation Assay (NPC3) (AID 2284301)
How it was run: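 Human fetal (GW 16-19) neural progenitor spheres (0.3 mm) plated on poly-D-lysine/laminin in N2 differentiation medium, exposed 120 h at 37C with half-medium renewal day 3; 7 concentrations. TUBB3+ cells as % of Hoechst nuclei, CNN-identified; DMSO baseline.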

[24] = IUF_NPC4_neurite_length_120hr: Leibniz Research Institute for Environmental Medicine (IUF) 120-hour Neuronal Morphology Assay for Neurite Length (NPC4) (AID 2284302)
How it was run: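 Human fetal neural progenitor spheres (0.3 mm) plated on poly-D-lysine/laminin in N2 differentiation medium, exposed from day 0 for 120 h with half-medium refresh at day 3, 37C. Mean neurite length (um) of TUBB3-positive neurons from skeletonized immunostaining images; DMSO ≤0.1%.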

[25] = IUF_NPC5_oligodendrocyte_differentiation_120hr: Leibniz Research Institute for Environmental Medicine (IUF) 120-hour Oligodendrocyte Differentiation Assay (NPC5) (AID 2284304; active means hit-call score of the fitted dose curve at least 0.9, where 1 is the maximum;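 further: primary human fetal neural progenitor spheres plated to migrate and differentiate; share of O4-positive cells among Hoechst nuclei found by CNN image analysis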)
How it was run: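 hNPC spheres, fetal cortex GW 16-19; PDL/laminin, DMEM:F12 3:1 + 1% N2, 37C/5% CO2; 7 concentrations + solvent control, 5 d exposure, half-change day 3. Readout: %O4+ of Hoechst+ nuclei in migration area, CNN classification; DMSO baseline.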

[26] = IUF_NPC2-5_cytotoxicity_72hr: Cytotoxicity Assessment at 72 hours in the Leibniz Research Institute for Environmental Medicine (IUF) Neural Progenitor Cell Migration and Differentiation Assay for Cytotoxicity (NPC2-5) (AID 2284306; active means hit-call score of the fitted dose curve at least 0.9, where 1 is the maximum;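 further: LDH release into supernatant measured by resorufin fluorescence marking membrane damage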)
How it was run: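 Human fetal primary neural progenitor spheres (0.3 mm) plated on poly-D-lysine/laminin in N2 differentiation medium, exposed from day 0 at 37C. LDH-dependent resazurin-to-resorufin fluorescence in supernatant at 72 h; 7 concentrations, DMSO at most 0.1%.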

[27] = IUF_NPC2-5_cytotoxicity_120hr: Cytotoxicity Assessment at 120 hours in the Leibniz Research Institute for Environmental Medicine (IUF) Neural Progenitor Cell Migration and Differentiation Assay (NPC2-5) (AID 2284307; active means hit-call score of the fitted dose curve at least 0.9, where 1 is the maximum;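 further: LDH released into supernatant as membrane damage marker via resorufin fluorescence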)
How it was run: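 hNPC spheres on PDL/laminin, N2 medium, 37C; 7 concs + solvent control, DMSO ≤0.1%; 5-day exposure, half medium changed day 3. LDH in supernatant at 120 h, resazurin→resorufin fluorescence, gain-of-signal.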

[28] = IUF_NPC2-5_cell_number_120hr: Cell Number Assessment at 120 hours in the Leibniz Research Institute for Environmental Medicine (IUF) Neural Progenitor Cell Migration and Differentiation Assay (NPC2-5) (AID 2284308);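 further: count of Hoechst-stained nuclei in migration zone around plated human neural progenitor spheres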
How it was run: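 Hoechst-stained nuclei within the migration area were counted by automated high content imaging after 120 h. Single hNPC spheres differentiated on poly-D-lysine/laminin in DMEM/F12 (3:1) with 1% N2, compound present throughout, DMSO ≤0.1%.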

[29] = IUF_NPC2-5_viability_120hr: Viability Assessment at 120 hours in the Leibniz Research Institute for Environmental Medicine (IUF) Neural Progenitor Cell Migration and Differentiation Assay (NPC2-5) (AID 2284312)
How it was run: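 Human fetal neural progenitor spheres (0.3 mm) plated on poly-D-lysine/laminin in N2 differentiation medium, exposed 120 h with half-medium refresh at day 3. Viability by alamar blue resazurin fluorescence; 7 concentrations, DMSO max 0.1%.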

[30] = IUF_NPC1_cytotoxicity_72hr: Cytotoxicity Assessment at 72 hours in the Leibniz Research Institute for Environmental Medicine (IUF) Neural Progenitor Cell Proliferation Assay (NPC1) (AID 2284332; active means hit-call score of the fitted dose curve at least 0.9, where 1 is the maximum;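 further: rising LDH signal means more cytotoxicity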)
How it was run: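 Single human fetal cortex neural progenitor spheres (GW 16-19, 0.25-0.35 mm) in EGF/FGF proliferation medium were exposed to compound for 72 h at 37C without renewal. Medium LDH release was read as resorufin fluorescence and fitted as gain-of-signal.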

Measured: AC50

C[C@@H]1C[C@H]2[C@@H]3CCC4=CC(=O)C=C[C@]4(C)[C@@]3(F)[C@@H](O)C[C@]2(C)[C@@]1(O)C(=O)CO
inactive: [1] | [2] | [3] | [5] | [6] | [7] | [9] | [10] | [11] | [12] | [13] | [14] | [15] | [16] | [17] | [18] | [19] | [20] | [21] | [22] | [23] | [24] | [25] | [26] | [28] | [29] | [30]
active: [4] 90.1 nM | [8] 21100 nM | [27] 24 nM
